# Screening results (PubChem BioAssay)
# Rango complex inh: prevents formation of the Rango-importin beta complex; Q14974; Rango CFP/YFP FRET sensor + importin beta, 45 min; Potency, µM (titrated, usually from 92.2 µM), inactives show top-dose inhibition of complex formation; hit rate 0.031% among 340,000;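 also: potency is read from the fitted curve at half-maximal effect; 0% = DMSO wells and 100% = buffer wells lacking importin beta; nearly all actives have a fitted effect of over 15% in size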
#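 Inhibition scored from the CFP 486 nm/YFP 530 nm FRET ratio 45 min after adding 0.125 microM importin beta to 50 nM Rango biosensor preincubated 5 min with compound (room temperature, PBS with DTT, Tween-20, BSA). No-importin wells as positive control.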
# Mm-Cpn inhibitor: blocks the Methanococcus maripaludis chaperonin Mm-Cpn; purified Mm-Cpn ATPase, ADP Transcreener TR-FRET; Potency, µM (series often up to 76.9 µM), for inactives: at the top dose activity, negative = inhibition, most hits filed as inhibitors; hit rate 0.031% among 330,000; active = well fitted inhibition curve with a large enough effect; inconclusive = small, poorly fitted or top-dose-only effect; also: potency is read from the fitted curve at half-maximal effect; % is scaled to controls: 0 for no effect and ±100 for the full control effect; nearly all actives have a fitted effect of over 80% in size
#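 Purified archaeal chaperonin (25 nM final) was preincubated with compound for 10 min at 37°C, then ATP (10 uM final) was added for 30 min at 37°C in Tris pH 7.4/KCl/MgCl2/DTT buffer. ADP was quantified by HTRF Transcreener TR-FRET.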
# PTAP TSG101 blk: blocks PTAP/TSG101 interaction to inhibit HIV-1 budding; Q99816; Fluorescence polarization, FITC-PTAP peptide / Tsg101 binding; Potency, µM (top dose mostly 115 µM), inactives show at the highest dose activity change, negative = inhibition, actives largely listed as inhibitors; 340,000 tested, under 10 active; AID 493005; active = well fitted inhibition curve with a large enough effect in the main read-out, with a control signal flat, not every such curve was filed as active; inconclusive = small, poorly fitted or top-dose-only effect, or effect the other way, or a change in a side signal; inactive = no such curve, though single readings can be large or run the other way; also: potency is read from the fitted curve at half-maximal effect; % of control where 0% means no effect
# Target sequence (Q99816 whole entry, looked up): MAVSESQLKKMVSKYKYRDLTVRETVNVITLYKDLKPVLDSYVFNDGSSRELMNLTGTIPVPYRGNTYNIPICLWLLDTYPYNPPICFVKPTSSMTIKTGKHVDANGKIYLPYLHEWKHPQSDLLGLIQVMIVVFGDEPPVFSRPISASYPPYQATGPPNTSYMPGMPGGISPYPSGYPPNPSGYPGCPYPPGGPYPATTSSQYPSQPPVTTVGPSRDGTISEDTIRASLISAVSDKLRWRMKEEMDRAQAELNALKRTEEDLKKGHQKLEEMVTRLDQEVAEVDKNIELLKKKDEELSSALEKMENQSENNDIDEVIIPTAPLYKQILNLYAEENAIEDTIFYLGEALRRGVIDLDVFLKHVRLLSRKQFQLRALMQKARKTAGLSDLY
#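 Fluorescence polarization binding of Tsg101 binding domain (10 uM final) to FITC-labeled PTAP peptide (50 nM final) in HEPES pH 7.5 buffer with NaCl, Tween 20, EDTA, TCEP. Compounds added before peptide; binding 20 min at RT.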
# D3 ag: D3 dopamine receptor (human) agonism; D3R DiscoveRx beta-arrestin cells, luminescence, 90 min; hit rate 0.58% among 410,000; AID 652048; P35462; max activation, %; in the data active = max activation above about 30%; also: 0% is about no effect
#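 Cells at 1500/well, incubated overnight, then treated with pinned compounds (dopamine as control) for 90 min at 37 degrees C. DiscoveRx reagent added for 30 - 60 minutes at room temperature; luminescence read.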
# D3 antag: antagonists of human D3 dopamine receptor | D3R cells, DiscoveRx beta-arrestin luminescence, antagonist mode; hits give low values | max response, negative = inhibition, % | hit rate 2.5% among 360,000 | AID 652054; in the data active = max response below about -50%; inconclusive = no clear call, values can overlap the other calls; also: % is scaled to controls: 0 for no effect and ±100 for the full control effect
#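 Cells plated overnight at 1500 cells/well, then exposed to library compounds with dopamine controls for 90 minutes at 37 degrees C. DiscoveRx reagent added for 30–60 minutes at room temperature; luminescence read, quantitative HTS format.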
# Rango release inh: inhibition of RanGTP-driven Rango-importin beta dissociation; O95149+P62826; Potency, µM (titrated, usually from 46.1 µM), for inactives: top-dose activity change, negative = inhibition; hit rate 0.071% among 340,000; Biochemical FRET Rango-importin beta, RanGTP-induced dissociation; also: potency is read from the fitted curve at half-maximal effect; % of control where 0% means no effect; nearly all actives have a fitted effect of over 45% in size
#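 Recombinant Rango FRET biosensor (EYFP–snurportin 1 IBB–cerulean CFP10) at 0.1 uM premixed with 0.25 uM importin beta in PBS, 1 mM DTT, 0.02% Tween-20, 0.1% BSA. Compound added 5 min; RanGTP-RCC1 (0.6 uM Ran, 2 mM GTP, 0.2 uM RCC1) then triggers release, read at 45 min.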
# * = called active by the depositor; ? = inconclusive; nt = no result given; [ ] = another dose, or the depositor's remark. The list is not random: actives were taken first. Their share in the collection is about 2.9%. Unless noted, calls follow the shape of the full dose curve.
SMILES,Rango complex inh,Mm-Cpn inhibitor,PTAP TSG101 blk,D3 ag,D3 antag,Rango release inh
COc1ccc(Oc2c(OC)cc([N+](=O)[O-])c3ncccc23)cc1,-2%,nt,2%,1,-11,0%
COc1ccc(C(=O)N2CCCC(c3nc(-c4ccc(OC)c(OC)c4)no3)C2)c(OC)c1 (stereo not given),-1%,-3%,-4%,8,15,-2%
O=C(NCc1cccnc1)/C(=C\c1ccc(-c2cccc(Cl)c2)o1)S(=O)(=O)c1ccccc1,?,-1%,-3%,-32,-50*,11%
Cc1ccc2[nH]c(CSc3nnc(NC(=O)COc4ccccc4Cl)s3)cc(=O)c2c1,nt,nt,nt,-6,nt,nt
CCOC(=O)C1CCN(Cc2cc(=O)oc3cc(C)c(Cl)cc23)CC1,4%,0%,-3%,36*,11,2%
COc1ccc(C(CNC(=O)C(C)c2ccc3cc(OC)ccc3c2)N(C)C)cc1 (stereo not given),3%,1%,2%,-12,-76*,1%
CC(CN1CCCCC1)NC(=O)c1scnc1-c1ccccc1 (stereo not given),nt,nt,nt,-21,-84*,nt
O=[N+]([O-])c1cnn(-c2nc(-c3cccs3)cc(C(F)(F)F)n2)c1,0%,2%,-3%,7,23,-4%
CCOc1cc(CNc2ccc(N3CCOCC3)cc2)cc(Br)c1OCC,-1%,1%,-1%,37*,16,-8%
CC(=O)c1cccc(NC(=O)c2ccc(-n3c(C)nnc3C)cc2)c1,nt,nt,nt,5,nt,nt
COc1cccc(C2=NN(S(C)(=O)=O)C(c3cn(-c4ccccc4)nc3-c3cccs3)C2)c1 (stereo not given),nt,nt,nt,9,nt,nt
COc1ccccc1N1CCN(c2nc3ccccc3n3cnnc23)CC1,nt,nt,nt,2,nt,nt
CN1[C@@H](CC(=O)c2ccccc2)CCC[C@H]1C[C@H](O)c1ccccc1,1%,0%[15.4 µM],0%,-91,-75*,-5%
COc1ccccc1Cn1c(C)c(C(=O)NCc2ccco2)sc1=O,nt,nt,nt,2,-29,nt
CCn1cc(C(=O)NCc2ccc3c(c2)OCO3)c(=O)c2cc(F)c(N3CCN(C)CC3)cc21,0%,nt,0%,-26,-70*,-1%
CCc1ccc2c(c1)C(c1ccc([N+](=O)[O-])cc1)=NNC(c1ccc(F)cc1)=N2,?,-3%,-8%,-2,-26,12µM*
O=C1Nc2ccccc2C(=O)N2c3ccccc3NC(=O)C12 (stereo not given),nt,nt,nt,2,59,nt
Cc1ccc(OCC(O)CN2CCC(Cc3ccccc3)CC2)c(C)c1 (stereo not given),-1%,-2%,-2%,-8,-56*,-6%
CCCNS(=O)(=O)c1ccc(CCC(=O)Nc2cc(Cl)ccc2Oc2ccccc2)cc1,0%,1%,-1%,30*,31,-12%
Cc1ccccc1-c1nc(CS(=O)(=O)CC(=O)NCC(C)c2ccccc2)c(C)o1 (stereo not given),nt,nt,nt,2,nt,nt
O=C(OC1CCN(c2ncc(C(F)(F)F)cc2Cl)CC1)c1ccc(Cl)cc1,-4%,0%,-8%,-1,1,-1%
C=CCNS(=O)(=O)c1ccc(OCC(=O)OCC)cc1,1%,2%,-3%,7,-60*,1%
CC1CCc2nn(CC(=O)NCCCN3CCCC3=O)cc2C1 (stereo not given),-3%,0%,-3%,5,9,1%
CC(=O)Nc1ccc(C(=O)CSc2cc(C)c3cccc(C)c3n2)cc1,?,-3%,-1%,41*,14,-20%
CCCOc1ccc(C(=O)NCCO)cc1,-5%,1%,1%,2,92,0%
SMILES,Rango complex inh,Mm-Cpn inhibitor,PTAP TSG101 blk,D3 ag,D3 antag,Rango release inh
COc1ccc(-n2nc(C(=O)NCC(=O)Nc3cc(Cl)c(OC)cc3OC)c3ccccc3c2=O)cc1,5%,0%,2%,4,-1,4%
COc1ccccc1CC(=O)N(CCC1=CCCCC1)c1c(N)n(Cc2ccccc2)c(=O)[nH]c1=O,-1%,-1%,1%,-15,-83*,-1%
CC(C)Oc1ccc(CNC(=O)c2ccc3c(c2)N(C)CCS3)cc1,2%,-28%,-1%,-9,-74*,4%
Cc1cc(OCC(=O)Nc2ccc(N3CCN(C(=O)c4ccco4)CC3)cc2)cc(C)c1Cl,-3%,-1%,-9%,55*,53,2%
COc1ccc2c(c1)CC(C(=O)NCCN1CCN(c3cccc(C)c3C)CC1)CO2 (stereo not given),nt,nt,nt,47*,nt,nt
CCOC(=O)c1c(NC(=O)Cc2ccccc2)sc2c1CCN(CC)C2,-1%,0%,-5%,-14,-64*,-8%
O=C(c1ccccc1)N1CCCC(c2nc3c(nnn3Cc3ccccc3)c(=O)[nH]2)C1 (stereo not given),2%,-1%,nt,8,?,0%
Cc1cc(NC(=O)c2ccno2)no1,0%,0%,-3%,2,4,13%
CCc1c(C)nc2cc(-c3cc(OC)cc(OC)c3)nn2c1N1CCCC1,0%,-1%,-8%,31*,10,1%
Cc1oc(-c2ccc(Cl)cc2)nc1CN1CCC(C(=O)N2CCc3ccccc3C2)CC1,-3%,-9%,2%,-12,-70*,18%
COc1cc(-c2coc3c(C(=O)NCc4ccccc4)cccc23)ccc1O,nt,nt,nt,3,7,nt
CCCCN1C(=O)C(=O)N(CC(=O)c2ccc3c(c2)OCO3)C1=O,2%,3%,0%,-1,0,-6%
Oc1ccc(COc2cccc3ccccc23)c2cccnc12,nt,1%,nt,nt,nt,nt
CC(C)CC1Nc2ncnc(N3CCN(c4ccccc4)CC3)c2N(Cc2ccc(Cl)cc2)C1=O (stereo not given),-5%,-7%,4%,-10,-23,9%
O=C(NCc1ccc2c(c1)OCO2)c1c(-c2ccccc2)sc2ccccc12,0%,-12%,1%,67*,47,8%
NS(=O)(=O)c1ccc(N2CCN(CCOc3ccc(Cl)cc3)CC2)nc1,4%,-2%,0%,36*,-12,0%
C=CCn1c(SCC(=O)Nc2sccc2C(N)=O)nc2sc(CC)cc2c1=O,-3%,-1%,1%,35*,75,6%
O=C(O)c1cc(C(=O)O)cc(-c2ccc(/C=c3/sc4nc5ccccc5n4c3=O)o2)c1,?,-9%,6%,0,-1,?
Cc1nn2c(=O)cc(COC(=O)Cc3ccccc3)nc2s1,nt,nt,nt,13,nt,nt
OCCNc1ncnc2c1c(-c1ccccc1)c(-c1ccccc1)n2Cc1ccco1,0%,-4%,-10%,1,-4,-7%
CC(C)c1ccc2oc(-c3ccc(Cl)c(NC(=O)c4cccs4)c3)nc2c1,nt,nt,nt,7,nt,nt
